In PubChem BioAssay (NCI):
This is part of a sample that, as a whole, favours compounds with a hit. Of some 79,000 tested, about 15% had one in any assay. The source made the active and inactive calls. Rule as the data show it: active = growth inhibition above about 70%; inactive = the rest.

Tests used:
[1] = NCI Yeast Anticancer Drug Screen. Data for the rad50 strain (AID 155);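 also: 0% = growth of vehicle-only cultures of the same strain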; conditions: S. cerevisiae rad50 strain growth inhibition; at 50.0 µM; stronger effect = higher value
Outline: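 Vehicle-treated cultures provide the reference for the growth inhibition reported for compound-exposed, repair-deficient yeast.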

[2] = NCI Yeast Anticancer Drug Screen. Data for the mec2-1 strain (AID 157); conditions: S. cerevisiae mec2-1 strain, at 50.0 µM, stronger effect = higher value
Outline: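 Yeast mec2-1 mutant treated with compound. Readout: growth inhibition vs vehicle controls.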

[3] = NCI Yeast Anticancer Drug Screen. Data for the sgs1 mgt1 strain (AID 161);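 also: 0% = growth of cultures given vehicle only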; conditions: S. cerevisiae sgs1 mgt1 strain, at 50.0 µM, stronger effect = higher value
Outline: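 Genetically altered yeast, compound exposure, growth inhibition relative to vehicle.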

[4] = NCI Yeast Anticancer Drug Screen. Data for the cln2 rad14 strain (AID 165);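 also: 0% = growth equal to vehicle treated cultures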; conditions: S. cerevisiae cln2 rad14 strain, at 50.0 µM, stronger effect = higher value
Outline: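 cln2 rad14 yeast strain; compound exposure; growth inhibition read vs vehicle controls.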

[5] = NCI Yeast Anticancer Drug Screen. Data for the bub3 strain (AID 167); conditions: S. cerevisiae bub3 mutant strain, at 50.0 µM, stronger effect = higher value
Outline: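 Mutant yeast screening strain plus compound; vehicle-treated cultures serve as the 0% inhibition reference.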

[6] = NCI Yeast Anticancer Drug Screen. Data for the mlh1 rad18 strain (AID 175); conditions: S. cerevisiae mlh1 rad18 strain growth inhibition; at 50.0 µM; stronger effect = higher value
Outline: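 Yeast w/ defined DNA-repair lesions; compound exposure; growth vs vehicle controls → % inhibition.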

Measured: growth inhibition

NC1=CN(Cc2ccccc2)C2=N/C(=C\c3ccccc3)C(=O)N12
inactive: [1] -13.3% | [2] -5.8% | [3] 8.5% | [4] -16% | [5] 14.2% | [6] -33.7%

N#C/C(=C/c1cccc2ccccc12)C(=O)c1ccccc1
inactive: [1] 36.9% | [2] -2.75% | [3] 3.6% | [4] 26.9% | [5] -3.75% | [6] -5.5%

C=CS(=O)(=O)CCCCCCCCCCCCCC
inactive: [1] 28.1% | [2] 27.6% | [3] 28.9% | [4] 2.1% | [5] -5% | [6] 29.5%

ClCC(OCc1ccccc1)OCc1ccccc1
inactive: [1] -21.6% | [2] 4.8% | [3] -4.45% | [4] -36% | [5] 12.4% | [6] 17.1%

CCOC(=O)CCC(NC(=O)c1ccc(NCc2ccc3nc(-c4ccccc4)c(Cl)nc3c2)cc1)C(=O)OCC (stereo not drawn)
inactive: [1] 29.7% | [2] -3.85% | [3] -5.3% | [4] -5.6% | [5] 1.7% | [6] 4.3%

O=C(Nc1ccccc1C/C(=N/O)c1ccc2c(c1)OCO2)c1ccccc1
inactive: [1] 51.5% | [2] 0.4% | [3] 54.1% | [4] -32% | [5] 3.55% | [6] 23.4%

NC(=O)CCN(CCC(N)=O)CCC(N)=O
inactive: [1] -9.25% | [2] 7.1% | [3] -3.3% | [4] -24.9% | [5] -4.15% | [6] -12.9%

O=c1cc(-c2ccccc2Cl)[nH]c2cc3c(cc12)OCO3
inactive: [1] 14.1% | [2] -26.3% | [3] 21.9% | [4] -6.95% | [5] 12.6% | [6] -39.8%

CNc1nnnn1-c1ccccc1C
inactive: [1] -10.8% | [2] -3.55% | [3] -10.8% | [4] -86.5% | [5] -4.05% | [6] -8.05%

CCCCN(CCCC)CC(O)c1cccc2c1cc(Cl)c1ccccc12 (stereo not drawn)
active: [1] 99.2% | [2] 99.6% | [3] 99.5% | [4] 98.5% | [5] 98.5% | [6] 99.3%

O=c1/c(=C\c2ccccc2Cl)sc2n1CCN=2
inactive: [1] 22.2% | [2] 5.8% | [3] 4.9% | [4] 15.4% | [5] 11.3% | [6] 24.9%

CCCCC1SC2=NCCN2C1(O)c1ccc(Cl)cc1 (stereo not drawn)
inactive: [1] 14.6% | [2] 3.55% | [3] 28.9% | [4] 18% | [5] 31.3% | [6] 26.5%

CCC1SC(N)=NC1=O (stereo not drawn)
inactive: [1] 16.1% | [2] 9.65% | [3] 24.7% | [4] 20.4% | [5] 10.2% | [6] 5.55%

COCC(=O)C(C(C)=O)C(c1ccc(N(C)C)cc1)C(C(C)=O)C(=O)COC (stereo not drawn)
inactive: [1] -12.2% | [2] -10.6% | [3] -12.7% | [4] -69.7% | [5] 2.8% | [6] -9.35%

O=C(O)c1ccc([N+](=O)[O-])cc1N(c1ccccc1)c1ccccc1
inactive: [1] 27.6% | [2] 29.9% | [3] 40.1% | [4] 22.2% | [5] 29.3% | [6] 54%

CC(=O)OCC(=O)C1(C)CCC2(C)CCC3(C)C(=CC(=O)C4C5(C)CCC(=O)C(C)(C)C5CCC43C)C2C1 (stereo not drawn)
inactive: [1] -2.95% | [2] -30.8% | [3] 2.7% | [4] -2.25% | [5] 13.7% | [6] 15.4%

CCCCCCCCCCCCCCCCCCCCCCOC(=O)CCC(=O)OCCCCCCCCCCCCCCCCCCCCCC
inactive: [1] 17.2% | [2] -44.3% | [3] 17.4% | [4] -0.95% | [5] -10.8% | [6] 5.75%

NC(=O)c1ccccc1OC(=O)Nc1ccccc1
inactive: [1] 16.6% | [2] 7.5% | [3] 5.1% | [4] 17.2% | [5] 22.1% | [6] 10.8%

NC(=O)c1cc(Cl)c(N)c(Cl)c1
inactive: [1] 8.2% | [2] -7.65% | [3] -11.6% | [4] -5.25% | [5] -12.4% | [6] -11.8%

CNC(CCCC1CCCCC1)C(=O)O (stereo not drawn)
inactive: [1] -2.85% | [2] 5.7% | [3] -0.15% | [4] 11.4% | [5] 12.8% | [6] -7.35%

CC(C)[C@@H]1CC[C@@H](C)C[C@H]1OC(=O)/C=C1\C(C(=O)O[C@@H]2C[C@H](C)CC[C@H]2C(C)C)[C@H]2C=C[C@@H]1O2 (stereo partly drawn)
inactive: [1] -6.15% | [2] -13.6% | [3] -9.35% | [4] -25.1% | [5] -27.1% | [6] 6.5%

CC12CCc3ccccc3C1=NNC(=O)C2 (stereo not drawn)
inactive: [1] -3.2% | [2] -7.55% | [3] 19.6% | [4] -6.45% | [5] -5.85% | [6] -6.15%

O=C(CSCC(=O)c1ccc([N+](=O)[O-])cc1)c1ccc([N+](=O)[O-])cc1
inactive: [1] -19.4% | [2] -29.6% | [3] 9.85% | [4] -0.65% | [5] -20.1% | [6] -5%

c1ccc([P+](c2ccccc2)(c2ccccc2)C2c3ccccc3CCc3ccccc32)cc1
active: [1] 99.6% | [2] 99.8% | [3] 99.5% | [4] 99.5% | [5] 99.4% | [6] 99.6%

CCN(CC)CCC(=O)N1CCc2c([nH]c3ccccc23)C1c1cccnc1 (stereo not drawn)
inactive: [1] -26.9% | [2] -18.9% | [3] -3.95% | [4] -6.7% | [5] -0.1% | [6] -28.2%

O=C(/C=C/c1ccccc1)NCCC1(O)C(=O)Nc2ccccc21 (stereo not drawn)
inactive: [1] -8% | [2] -17.2% | [3] 3.05% | [4] 8.35% | [5] -10.5% | [6] -15.5%

C[C@@H](CO)OCOCc1ccccc1
inactive: [1] 7.5% | [2] -1.25% | [3] 4% | [4] 18.5% | [5] 7.3% | [6] 19.5%

O=C(c1ccccc1)C(c1ccccc1)C1(O)C(=O)Nc2c(Cl)ccc(Cl)c21 (stereo not drawn)
inactive: [1] -18.1% | [2] 10.6% | [3] 5% | [4] -0.05% | [5] -8.1% | [6] -29.2%

CCOC(=O)C(C)C(=O)OCC
inactive: [1] 51.2% | [2] -17.9% | [3] 2.55% | [4] -3.6% | [5] 2.3% | [6] 34.5%

O=C1OC(C(O)CO)C(C(O)CO)OC1=O (stereo not drawn)
inactive: [1] -9.3% | [2] -15.6% | [3] -39.5% | [4] -7.35% | [5] -12.3% | [6] 1.6%

O=C(O)C1(C(=O)O)CCN(S(=O)(=O)c2ccccc2)CC1
inactive: [1] -4% | [2] -10.9% | [3] -39% | [4] -5.2% | [5] -9.85% | [6] -7%

O=C(/C(N=Nc1ccccc1)=C(\O)c1ccccc1)c1ccccc1
inactive: [1] -8.15% | [2] -9.7% | [3] 2.45% | [4] 11.8% | [5] 7.05% | [6] -6.2%

CC(Oc1ccccc1)C(=O)Nc1ccc(F)cc1 (stereo not drawn)
inactive: [1] -1% | [2] 9.5% | [3] 17.8% | [4] -11.1% | [5] 35.9% | [6] 17.6%

Cc1cc2nc3c(=O)[nH]c(=O)nc-3n(CCO)c2cc1C
inactive: [1] -0.5% | [2] 1.5% | [3] 8.6% | [4] -39.4% | [5] 6.15% | [6] -9.95%

O=P(c1ccccc1)(c1ccccc1)C(O)c1cccs1 (stereo not drawn)
inactive: [1] 12.8% | [2] 2% | [3] 17.6% | [4] 15.5% | [5] 24.9% | [6] 18.8%

Cc1ccc(/C(O)=C/C(=O)C(=O)NC23CC4CC(CC(C4)C2)C3)cc1
inactive: [1] 36.9% | [2] 15.3% | [3] 32.4% | [4] 24.9% | [5] 15.8% | [6] 23.4%

CN(C)c1ccc(C2NC(c3ccccc3)c3c(ccc4ccccc34)O2)cc1 (stereo not drawn)
inactive: [1] 8.5% | [2] 2.45% | [3] -12.7% | [4] -22.8% | [5] 2.5% | [6] 0.95%

CCCCCCCSSCCCCCCC
inactive: [1] -9.85% | [2] -26.1% | [3] -3.55% | [4] 11.9% | [5] -16% | [6] -0.4%
